Shown are actives, neighbours in structure and some others; about 5.1% of the full set was active somewhere.
Cl transport mod = modulates chloride dependent transport by human KCC2; B-score of Tl+ flux slope (higher = more flux/activation; lower = inhibition) at 10 µM; KCC2 cells, thallium flux FluoZin-2 fluorescence; hit rate 2.2% among 190,000;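 active = thallium flux slope and its plate-corrected score both differing from the plate sample mean at a set confidence after two filtering rounds, in either direction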;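 also: slope of fluorescence scaled to starting intensity during 10 to 20 s after thallium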
ROMK primary = modulators of human ROMK potassium channel | hit rate 2% among 130,000 | Tet-inducible ROMK, thallium flux fluorescence; actives lie on both sides | B-score at 10 µM | P48048;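 active = signal ratio slope over the read window, or its plate-corrected B-score, at least 3 SD from the plate mean, either direction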;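 also: B-score of the F/F0 ratio slope over 7 to 12 s after thallium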
S1P3 antagonist = S1P3 (human) receptor antagonism; hit rate 0.27% among 170,000; Q99500; AID 485; inhibition, % at 4.98 µM; CHO S1P3 NFAT-BLA reporter, FRET fluorescence, antagonist mode;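 active = inhibition above the plate cutoff, the mean inhibition of test wells on that plate plus 3 SD, cut at about 28% in these data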;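 also: cells challenged with S1P at its EC80 of 0.8 µM; blue over green emission ratio from cleaved BLA substrate after 4 h stimulation; 0% = S1P-stimulated wells and 100% = unstimulated DMSO-only wells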
Target sequence (Q99500 whole entry, looked up): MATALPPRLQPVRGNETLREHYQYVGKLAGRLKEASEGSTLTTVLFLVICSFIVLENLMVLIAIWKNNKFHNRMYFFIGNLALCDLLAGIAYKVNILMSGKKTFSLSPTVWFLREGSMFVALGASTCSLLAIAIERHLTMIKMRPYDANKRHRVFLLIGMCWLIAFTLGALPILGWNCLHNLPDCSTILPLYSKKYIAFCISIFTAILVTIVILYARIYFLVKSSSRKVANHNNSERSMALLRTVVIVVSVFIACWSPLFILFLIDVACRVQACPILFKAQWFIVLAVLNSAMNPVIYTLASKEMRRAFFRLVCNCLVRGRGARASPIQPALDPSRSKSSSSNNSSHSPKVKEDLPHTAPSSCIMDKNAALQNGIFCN
S1P4 antagonist = antagonists of human S1P4 receptor | hit rate 0.26% among 220,000 | inhibition, % at 4.98 µM | AID 1510 | S1P4-expressing cells, antagonist mode, reporter read-out | O95977; in the data active = inhibition above about 29%;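 also: 0% = wells stimulated with agonist and 100% = vehicle wells without agonist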
RAM inhibit = blocks the yeast RAM network; S. cerevisiae dse1pr::URA3 reporter, 5-FOA growth OD615, 2 d; analog-sensitive cbk1-as2 kinase mutant strain; inhibition, % at 50 µM; hit rate 1.8% among 190,000; AID 868;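 active = inhibition above a set limit, 3 SD over mean compound inhibition, cut at about 8.4% in these data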;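 also: 0% = DMSO-only wells with no growth and 100% = 10 µM 1-NA-PP1 full growth; inhibition rescues growth on 5-FOA so higher OD means more RAM inhibition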
S1P4 agonist = activates the human S1P4 receptor; O95977; S1P4-expressing cell line, agonist reporter assay; activation, % at 4.98 µM; hit rate 0.35% among 220,000; in the data active = activation above about 11%;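 also: 0% = DMSO vehicle and 100% = reference agonist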
S1P4 agonist cf = human S1P4 agonism, confirmation. activation, % at 4.98 µM. S1P4 agonist cell-based reporter assay. AID 1523. hit rate 7% among 740. shares compounds with S1P4 agonist; in the data active = activation above about 12%;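 also: 0% = vehicle and 100% = full reference agonist response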
S1P1 ag = human S1P1 agonism as S1P4 agonist counter-screen. shares compounds with S1P4 agonist. S1P1 agonist cell-based assay, activation. activation, % at 4.98 µM. hit rate 4% among 740; in the data active = activation above about 21%;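 also: 0% = vehicle wells and 100% = reference agonist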
An asterisk follows results filed as active; x = no result given.

SMILES	Cl transport mod	ROMK primary	S1P3 antagonist	S1P4 antagonist	RAM inhibit	S1P4 agonist	S1P4 agonist cf	S1P1 ag
COc1ccc(NC(C#N)c2ccccc2OCc2ccccc2)cc1 (stereo not given)	-1.1	x	-5	-3	-1	1	x	x
Cc1ccccc1NS(=O)(=O)c1cc(OCC(N)=O)c(C)cc1Cl	-0.32	0.009	13	1	-1	15*	-2	-4
COc1cc(C=O)ccc1OCC(=O)N1CCCC1	0.57	0.79	-14	-7	2	4	x	x
Cc1ccc(C(=O)NCCc2nnc3ccc(SCC(=O)Nc4c(C)cc(C)cc4C)nn23)cc1	0.27	x	9	-13	-1	13*	-1	-3
O=C(Nc1ccccc1)C1=C[C@H](c2csc3ccccc23)C[C@H](OCc2ccc(CO)cc2)O1	0.16	x	-10	-19	5	16*	-1	0
CCCOc1ccc(C2C(C(=O)OC)=CN(CCOC)C=C2C(=O)OC)cc1	0.85	x	4	-31	0	12*	1	10
CC(C)CCNC(=O)C(=O)NC1CCCC1	0.019	-0.13	1	14	0	57*	-2	-1
Cc1onc(-c2ccccc2)c1CNS(=O)(=O)c1cccc(Br)c1	-1.8	x	3	-1	x	2	x	x
CC12CCC(C(=O)Nc3nc4ccccc4s3)(OC1=O)C2(C)C (stereo not given)	0.99	-2	-15	-7	0	1	x	x
Cn1c(CCCOc2ccc(Cl)cc2Cl)nnc1SCC(=O)Nc1cccc(F)c1	-0.051	x	-1	-7	7	-1	x	x
COc1ccc(N=c2oc3cc(O)ccc3cc2C(=O)NCC2CCCO2)cc1 (stereo not given)	-0.0017	0.027	24	-20	4	12*	2	-3
CC(C)n1c(=NC(=O)c2ccco2)c(C#N)cc2c(=O)n3ccccc3cc21	-0.47	-0.78	-33	-30	0	12*	0	9
CCN(C(=S)Nc1ccc(C(C)=O)cc1)C1CCCCC1	0.71	0.22	-4	-21	-1	42*	-2	-5
CCCCCC(=O)Nc1ccc(Cl)cn1	0.051	0	10	-9	2	15*	-1	-4
CCOC(=O)N1CCN(C(=O)c2ccc3c(=O)n(CCc4ccccc4)c(=S)[nH]c3c2)CC1	0.22	-0.23	-26	-4	3	-2	x	x
Nc1c(C(=O)Nc2ccccc2F)sc2nc(-c3cccnc3)ccc12	-1.3	-0.21	2	5	x	-1	x	x
CC(NC(=O)c1c(Cl)cnn1C)C1CCCO1 (stereo not given)	-0.036	x	-2	-8	x	0	x	x
Clc1ccc(C2CC(c3cccs3)n3ncnc3N2)c(Cl)c1 (stereo not given)	-0.65	x	11	5	1	27*	-2	-5
Cc1ccc2c(=O)[nH]c(Cc3ccccc3C(=O)O)nc2c1	-2.1	x	-6	-16	x	1	x	x
O=C(COC(=O)C1(c2ccc(Cl)cc2)CCCC1)Nc1ncc(C(F)(F)F)cc1Cl	-0.74	x	4	-1	8.9*	29*	-1	0
N#CCCN(/N=C/c1cccnc1)C1=NS(=O)(=O)c2ccccc21	-0.22	x	1	-4	1	47*	-1	3
CC(C)(C)/C(O)=C(/C#N)c1nc2ccccc2[nH]1	x	-1.7	x	4	-1	-1	x	x
CCOc1ccc(NC(=O)c2cn(-c3ccc(OCC)cc3)c(=O)c3cc(OC)c(OC)cc23)cc1	0.0042	x	x	-13	6	1	x	x
C1=C(CCNCC2CCCCC2)CCCC1	-0.28	-2	x	8	-1	2	x	x
O=C(CSc1nc2ccccc2c(=O)n1-c1ccc(F)cc1)Nc1ccc(N2CCOCC2)cc1	0.035	x	-15	-6	3	-1	x	x
SMILES	Cl transport mod	ROMK primary	S1P3 antagonist	S1P4 antagonist	RAM inhibit	S1P4 agonist	S1P4 agonist cf	S1P1 ag
CCC(Sc1nc(N)cc(=O)[nH]1)C(=O)Nc1cc(C)on1 (stereo not given)	-0.55	0.23	-1	-12	0	1	x	x
Cc1cc(C)c2c(=O)[nH]c(SCc3ccccc3)nc2n1	-1.9	-0.014	6	-13	2	0	x	x
COc1ccc(CCNC(=O)C2CCN(c3nccc(C)n3)CC2)cc1	-0.69	0.15	-12	11	1	0	x	x
Cc1oc(-c2ccccc2)nc1C(=O)N1CCN(c2ccc(F)cc2)CC1	-1.6	-0.023	-24	-16	0	2	x	x
O=C(CCc1nnc(CCC2CCCCC2)o1)NCc1ccon1	1.6	x	-9	-1	0	0	x	x
C=CCn1nnnc1-c1cc(Cl)cc(Cl)c1	x	-0.25	-11	-13	0	-1	x	x
COc1ccc(S(=O)(=O)NC(CC(=O)NCc2ccco2)c2ccco2)cc1 (stereo not given)	0.012	x	2	-6	1	3	x	x
COc1cccc(C2=NOC(C(=O)N3CCN(C(=O)c4ccco4)CC3)C2)c1 (stereo not given)	0.47	x	-26	3	2	37*	0	-2
O=C(O)CSc1nnc(-c2cccc(S(=O)(=O)N3CCOCC3)c2)n1-c1cccc(Cl)c1	-1.4	x	8	-2	x	15*	0	1
Cc1cccc(OCC(=O)Nc2ncn[nH]2)c1C	-0.014	x	-3	-20	x	24*	-3	-4
O=C(O)Cc1ccc(NC(=S)Nc2ccc(Br)cc2Cl)cc1	2.9	x	2	2	x	-1	x	x
Cc1cc(N(CCO)CCO)ccc1N=Nc1cc(F)ccc1F	-0.43	-0.25	-17	4	-1	11*	-2	-5
O=C(NC(=S)NCC1CCCO1)c1cccs1 (stereo not given)	2.5	1	-3	-9	0	0	x	x
Cc1ccc(S(=O)(=O)NCCSCc2ccccc2)cc1	-1.5	x	x	-8	1	2	x	x
C/C(CC(=O)Nc1ccc(Br)cc1)=N\NC(=O)Cc1csc(N)n1	-1	x	0	13	x	101*	-2	-1
Brc1ccc(-c2ccc(/C=N/Nc3nc4ccccc4[nH]3)o2)cc1	-0.18	x	-3	13	3	12*	8	24*
CC(=O)Nc1ccc(S(=O)(=O)n2nc(-c3ccc(C)cc3)nc2N)cc1	-0.056	0.41	6	0	5	21*	-1	0
COc1cc(NC2=CC(=O)CC(C)(C)C2)cc(OC)c1	0.032	x	-12	-2	0	28*	-1	3
COc1cc(C(C(=O)NC(C)(C)C)N(Cc2ccccc2)C(=O)c2cnccn2)cc(OC)c1OC (stereo not given)	0.64	-1	-7	-9	0	3	x	x
COCCn1c(C)cc(/C=C2/NC(=O)N(c3cccc(Cl)c3)C2=O)c1C	1.4	0.65	12	-13	6	105*	-1	-2
CC(C)=CCC/C(C)=C/CC(C)(C)CNCCN1CCNCC1	-0.093	x	x	2	-2	-2	x	x

Bioassay records from PubChem.
